From PubChem BioAssay (NCI)
Compounds without any hit were thinned out: in the full panel of roughly 79,000, 15% have a hit. Activity calls are given as the source filed them. Cut-off read from the data, not from the text of the source: active = growth inhibition above about 70%; inactive = the rest.

Experiments:
[1] = NCI Yeast Anticancer Drug Screen. Data for the rad52 strain (AID 147);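 note: 0% = growth of vehicle-treated control cultures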; settings: S. cerevisiae rad52 mutant growth inhibition, hits give high values
Procedure, shortened: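 Read-out: growth inhibition versus vehicle-treated controls. Cells were a DNA repair-deficient yeast strain treated with compounds.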

[2] = NCI Yeast Anticancer Drug Screen. Data for the wt1 strain (AID 149);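 note: 0% = growth of vehicle-treated wt1 cultures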; settings: S. cerevisiae wt1 strain (SPY 50644) growth inhibition, hits give high values
Procedure, shortened: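 wt1 yeast, compound-treated; % growth inhibition vs vehicle control.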

[3] = NCI Yeast Anticancer Drug Screen. Data for the rad50EPP+ strain (AID 151);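 note: 0% = growth of vehicle-treated control cultures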; settings: S. cerevisiae rad50 mutant strain, hits give high values
Procedure, shortened: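 Growth inhibition read against vehicle controls in rad50EPP+ yeast, a strain altered in DNA damage repair, after compound exposure.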

[4] = NCI Yeast Anticancer Drug Screen. Data for the mgt1 strain (AID 153); settings: S. cerevisiae mgt1 mutant growth inhibition, hits give high values
Procedure, shortened: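 mgt1 yeast grown with test compound; read-out is growth inhibition versus vehicle-treated cultures.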

[5] = NCI Yeast Anticancer Drug Screen. Data for the rad50 strain (AID 155);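 note: 0% = growth of vehicle-only cultures of the same strain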; settings: S. cerevisiae rad50 strain growth inhibition, hits give high values
Procedure, shortened: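 Genetically altered yeast (DNA repair pathway); compound treatment; growth inhibition vs vehicle ctrl.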

[6] = NCI Yeast Anticancer Drug Screen. Data for the mec2-1 strain (AID 157); settings: S. cerevisiae mec2-1 strain, hits give high values
Procedure, shortened: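 Yeast mec2-1 mutant treated with compound. Readout: growth inhibition vs vehicle controls.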

[7] = NCI Yeast Anticancer Drug Screen. Data for the rad14 strain (AID 159);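 note: 0% = growth of vehicle-treated control cultures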; settings: S. cerevisiae rad14 strain growth inhibition, hits give high values
Procedure, shortened: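 Test compounds were applied to a repair-deficient yeast strain. Its growth was then compared with that of cultures given vehicle alone, and inhibition was expressed relative to those controls.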

[8] = NCI Yeast Anticancer Drug Screen. Data for the sgs1 mgt1 strain (AID 161);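 note: 0% = growth of cultures given vehicle only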; settings: S. cerevisiae sgs1 mgt1 strain, hits give high values
Procedure, shortened: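 Mutant yeast exposed to compound; growth scored against vehicle-only wells.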

[9] = NCI Yeast Anticancer Drug Screen. Data for the CLN2oe strain (AID 163);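 note: 0% = growth of vehicle-only control cultures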; settings: S. cerevisiae CLN2oe strain, hits give high values
Procedure, shortened: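 Read-out: yeast growth inhibition, expressed relative to vehicle-only controls. The strain bears an engineered cell-cycle alteration.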

[10] = NCI Yeast Anticancer Drug Screen. Data for the cln2 rad14 strain (AID 165);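 note: 0% = growth equal to vehicle treated cultures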; settings: S. cerevisiae cln2 rad14 strain, hits give high values
Procedure, shortened: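 cln2 rad14 yeast strain; compound exposure; growth inhibition read vs vehicle controls.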

[11] = NCI Yeast Anticancer Drug Screen. Data for the bub3 strain (AID 167); settings: S. cerevisiae bub3 mutant strain, hits give high values
Procedure, shortened: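 Yeast carrying a defined mutation is treated with each compound, and growth is compared with that of vehicle-exposed cells to give inhibition.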

[12] = NCI Yeast Anticancer Drug Screen. Data for the wt2 strain (AID 169);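 note: 0% = growth of vehicle-treated yeast cultures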; settings: S. cerevisiae wt2 strain growth inhibition, hits give high values
Procedure, shortened: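 Read-out: growth inhibition versus vehicle-treated control cultures after compound exposure of the yeast strain.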

[13] = NCI Yeast Anticancer Drug Screen. Data for the mlh1 strain (AID 171);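 note: 0% = growth of vehicle-treated control cultures of the same strain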; settings: S. cerevisiae mlh1 strain growth inhibition, hits give high values
Procedure, shortened: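 Read-out: growth inhibition versus vehicle controls. Strain: engineered yeast with a defined DNA repair or cell cycle defect, compound-treated.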

[14] = NCI Yeast Anticancer Drug Screen. Data for the sgs1 strain (AID 173);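 note: 0% = growth of vehicle-only control cultures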; settings: S. cerevisiae sgs1 mutant, hits give high values
Procedure, shortened: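 Read-out: yeast growth inhibition relative to vehicle controls, following compound exposure of a strain with a defined DNA repair/cell cycle alteration.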

[15] = NCI Yeast Anticancer Drug Screen. Data for the mlh1 rad18 strain (AID 175); settings: S. cerevisiae mlh1 rad18 strain growth inhibition, hits give high values
Procedure, shortened: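 Yeast w/ defined DNA-repair lesions; compound exposure; growth vs vehicle controls → % inhibition.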

[16] = NCI Yeast Anticancer Drug Screen. Data for the rad18 strain (AID 177); settings: S. cerevisiae rad18 mutant growth inhibition, hits give high values
Procedure, shortened: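 Readout: growth inhibition vs vehicle controls. Cells: genetically altered yeast strain, DNA repair defect.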

[17] = at 5.0 µM (retest, dose inferred, filed as 0.5)
[18] = at 50.0 µM (retest, dose inferred, filed as 5.0)

Measured: growth inhibition

CCOc1ccc2nc3ccccc3c(N)c2c1
inactive: [1]; at 1.2 µM 13% | [1]; at 3.7 µM 22% | [1]; at 11.0 µM 60% | [2]; at 1.2 µM 7% | [2]; at 3.7 µM 13% | [2]; at 11.0 µM 37% | [3]; at 1.2 µM 2% | [3]; at 3.7 µM 4% | [3]; at 11.0 µM 21% | [3]; at 33.0 µM 59% | [4]; at 1.2 µM 0% | [4]; at 3.7 µM 9% | [4]; at 11.0 µM 35% | [5]; at 1.2 µM 7% | [5]; at 3.7 µM 21% | [5]; [17] 0% | [5]; at 11.0 µM 50% | [6]; at 1.2 µM 5% | [6]; at 3.7 µM 4% | [6]; [17] 21% | [6]; at 11.0 µM 19% | [7]; at 1.2 µM 4% | [7]; at 3.7 µM 23% | [7]; at 11.0 µM 50% | [8]; [17] 32% | [9]; at 1.2 µM 7% | [9]; at 3.7 µM 16% | [9]; at 11.0 µM 33% | [9]; at 33.0 µM 68% | [10]; [17] 46% | [11]; at 1.2 µM -20% | [11]; at 3.7 µM -2% | [11]; [17] 14% | [11]; at 11.0 µM 16% | [12]; at 1.2 µM 7% | [12]; at 3.7 µM 18% | [12]; at 11.0 µM 49% | [13]; at 1.2 µM 7% | [13]; at 3.7 µM 8% | [13]; at 11.0 µM 47% | [14]; at 1.2 µM 10% | [14]; at 3.7 µM 24% | [14]; at 11.0 µM 51% | [15]; [17] 10% | [16]; at 1.2 µM 4% | [16]; at 3.7 µM 8% | [16]; at 11.0 µM 30%
active: [1]; at 33.0 µM 91% | [1]; at 100.0 µM 97% | [2]; at 33.0 µM 83% | [2]; at 100.0 µM 94% | [3]; at 100.0 µM 90% | [4]; at 33.0 µM 83% | [4]; at 100.0 µM 94% | [5]; at 33.0 µM 89% | [5]; [18] 81% | [5]; at 50.0 µM 91.2% | [5]; at 100.0 µM 97% | [6]; at 33.0 µM 80% | [6]; [18] 82% | [6]; at 50.0 µM 83.7% | [6]; at 100.0 µM 97% | [7]; at 33.0 µM 87% | [7]; at 100.0 µM 92% | [8]; [18] 86% | [8]; at 50.0 µM 81.2% | [9]; at 100.0 µM 92% | [10]; [18] 84% | [10]; at 50.0 µM 86.2% | [11]; at 33.0 µM 78% | [11]; [18] 84% | [11]; at 50.0 µM 87.1% | [11]; at 100.0 µM 90% | [12]; at 33.0 µM 89% | [12]; at 100.0 µM 98% | [13]; at 33.0 µM 90% | [13]; at 100.0 µM 98% | [14]; at 33.0 µM 88% | [14]; at 100.0 µM 97% | [15]; [18] 82% | [15]; at 50.0 µM 89.5% | [16]; at 33.0 µM 83% | [16]; at 100.0 µM 97%

COC(=O)c1cnc(Cl)c([N+](=O)[O-])c1
active: [1]; at 11.0 µM 94% | [1]; at 33.0 µM 98% | [1]; at 100.0 µM 99% | [2]; at 11.0 µM 82% | [2]; at 33.0 µM 99% | [2]; at 100.0 µM 99% | [3]; at 11.0 µM 93% | [3]; at 33.0 µM 98% | [3]; at 100.0 µM 99% | [4]; at 11.0 µM 92% | [4]; at 33.0 µM 99% | [4]; at 100.0 µM 99% | [5]; at 3.7 µM 75% | [5]; [17] 79% | [5]; at 11.0 µM 97% | [5]; at 33.0 µM 99% | [5]; [18] 98% | [5]; at 50.0 µM 99.5% | [5]; at 100.0 µM 99% | [6]; at 11.0 µM 72% | [6]; at 33.0 µM 98% | [6]; [18] 99% | [6]; at 50.0 µM 99.5% | [6]; at 100.0 µM 99% | [7]; at 33.0 µM 97% | [7]; at 100.0 µM 99% | [8]; [18] 99% | [8]; at 50.0 µM 99.3% | [9]; at 33.0 µM 97% | [9]; at 100.0 µM 99% | [10]; [18] 98% | [10]; at 50.0 µM 94.8% | [11]; at 11.0 µM 85% | [11]; at 33.0 µM 98% | [11]; [18] 99% | [11]; at 50.0 µM 98.9% | [11]; at 100.0 µM 99% | [12]; at 11.0 µM 88% | [12]; at 33.0 µM 99% | [12]; at 100.0 µM 99% | [13]; at 11.0 µM 92% | [13]; at 33.0 µM 99% | [13]; at 100.0 µM 100% | [14]; at 11.0 µM 88% | [14]; at 33.0 µM 98% | [14]; at 100.0 µM 99% | [15]; [17] 72% | [15]; [18] 98% | [15]; at 50.0 µM 98.5% | [16]; at 11.0 µM 95% | [16]; at 33.0 µM 98% | [16]; at 100.0 µM 99%
inactive: [1]; at 1.2 µM 17% | [1]; at 3.7 µM 53% | [2]; at 1.2 µM 6% | [2]; at 3.7 µM 15% | [3]; at 1.2 µM 14% | [3]; at 3.7 µM 48% | [4]; at 1.2 µM 2% | [4]; at 3.7 µM 23% | [5]; at 1.2 µM 22% | [6]; at 1.2 µM 5% | [6]; at 3.7 µM 10% | [6]; [17] 41% | [7]; at 1.2 µM 2% | [7]; at 3.7 µM 18% | [7]; at 11.0 µM 39% | [8]; [17] 47% | [9]; at 1.2 µM 0% | [9]; at 3.7 µM 5% | [9]; at 11.0 µM 48% | [10]; [17] 2% | [11]; at 1.2 µM 2% | [11]; at 3.7 µM 7% | [11]; [17] 24% | [12]; at 1.2 µM 4% | [12]; at 3.7 µM 20% | [13]; at 1.2 µM 3% | [13]; at 3.7 µM 11% | [14]; at 1.2 µM 5% | [14]; at 3.7 µM 20% | [16]; at 1.2 µM 4% | [16]; at 3.7 µM 29%
